Results on 40 compounds are retold here after the supplement of paper PMC4206461.

Each structure is given as a SMILES string.

In the assay the test system is Pseudomonas aeruginosa PA14 dppA1-A5 penta mutant + pBBR5.DppA1 (PA14_58350). Briefly: respiration area under curve with compound as sole nitrogen source, 24 h (OmniLog AUC (arbitrary units)); higher = more respiration / better utilisation as nitrogen source, active = 2000 or more. The method, then: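 Biolog Phenotype MicroArray plates PM6-PM8: each di/tripeptide is the sole nitrogen source. Tetrazolium reduction was read in the OmniLog for 24 h at 37°C and summarised as area under the respiration curve (arbitrary units). Values below 2000 count as no respiration. Strain is the SBP penta mutant complemented with DppA1 on a plasmid under its native promoter. Lys/His/Cys peptides are excluded.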
`CC(C)[C@H](NC(=O)[C@@H](N)Cc1ccc(O)cc1)C(=O)O` (plate: PM8): the “respiration area under curve” value was 6630 (active).

As to `CC[C@H](C)[C@H](N)C(=O)N[C@H](C(=O)O)[C@@H](C)CC` (plate: PM6), the “respiration area under curve” value was 1010 (inactive). In the case of `NC(N)=NCCC[C@H](NC(=O)[C@@H](N)Cc1c[nH]c2ccccc12)C(=O)O` (plate: PM7) it was 12000 (active); in that of `NCC(=O)N[C@@H](CCCN=C(N)N)C(=O)O` (plate: PM6), 7640 (active); in that of `NC(=O)CC[C@H](NC(=O)[C@@H](N)CO)C(=O)O` (plate: PM8), 7790 (active). As to `CC(C)[C@H](N)C(=O)N[C@@H](Cc1ccc(O)cc1)C(=O)O` (plate: PM7), the “respiration area under curve” value is 7120 (active). With `CC(C)C[C@H](NC(=O)[C@@H](N)CC(C)C)C(=O)O` (plate: PM6), the “respiration area under curve” value was 1870 (inactive). In the case of `NC(N)=NCCC[C@H](NC(=O)[C@@H]1CCCN1)C(=O)O` (plate: PM8) it was 10300 (active); in that of `N[C@@H](Cc1ccc(O)cc1)C(=O)NCC(=O)O` (plate: PM7), 8600 (active).

Regarding `CC(NC(=O)C(N)CC(=O)O)C(=O)O` (stereo not given) (plate: PM8), the “respiration area under curve” value was 6890 (active). In the case of `O=C(O)[C@H](Cc1c[nH]c2ccccc12)NC(=O)[C@@H]1CCCN1` (plate: PM8) it was 1320 (inactive); in that of `CSCC[C@H](N)C(=O)N[C@H](C(=O)O)C(C)C` (plate: PM7), 3360 (active); in that of `CC(C)[C@H](NC(=O)[C@@H](N)CC(=O)O)C(=O)O` (plate: PM6), 1900 (inactive).

In the case of `CC(C)[C@H](NC(=O)[C@@H](N)CO)C(=O)O` (plate: PM7), the “respiration area under curve” value is 6730 (active). In the case of `CC(C)[C@H](N)C(=O)N[C@@H](CC(=O)O)C(=O)O` (plate: PM7) it was 6440 (active); in that of `CC[C@H](C)[C@H](N)C(=O)N[C@@H](CC(C)C)C(=O)O` (plate: PM8), 4900 (active); in that of `C[C@H](NC(=O)[C@@H](N)CO)C(=O)O` (plate: PM7), 9020 (active).

`O=C(O)[C@H](Cc1ccc(O)cc1)NC(=O)[C@@H]1CCCN1` (plate: PM7): the “respiration area under curve” value was 11800 (active). In the case of `CC(C)C[C@H](N)C(=O)N[C@@H](CCCN=C(N)N)C(=O)O` (plate: PM6) it was 8260 (active); in that of `NC(N)=NCCC[C@H](N)C(=O)N[C@@H](Cc1c[nH]c2ccccc12)C(=O)O` (plate: PM6), 7290 (active); in that of `CC(C)[C@H](N)C(=O)N[C@H](C(=O)O)C(C)C` (plate: PM7), 6680 (active). In the case of `NC(=O)CC[C@H](NC(=O)[C@@H]1CCCN1)C(=O)O` (plate: PM7) it was 9270 (active).

Regarding `CSCCC(N)C(=O)NC(CCSC)C(=O)O` (stereo not given) (plate: PM7), the “respiration area under curve” value was 0 (inactive).

In the case of `CC(C)C[C@H](NC(=O)[C@H](CC(C)C)NC(=O)[C@@H](N)CC(C)C)C(=O)O` (plate: PM8), the “respiration area under curve” value was 3090 (active). In the case of `CSCC[C@H](NC(=O)[C@@H](N)CO)C(=O)O` (plate: PM7) it was 2590 (active).

`O=C(O)CC(NC(=O)C1CCCN1)C(=O)O` (stereo not given) (plate: PM7): the “respiration area under curve” value is 2970 (active). In the case of `CC[C@H](C)[C@H](N)C(=O)N1CCC[C@H]1C(=O)O` (plate: PM6) it was 5060 (active); in that of `CC(C)C[C@H](NC(=O)[C@@H]1CCCN1)C(=O)O` (plate: PM7), 5560 (active); in that of `C[C@@H](O)[C@H](N)C(=O)N[C@@H](Cc1ccccc1)C(=O)O` (plate: PM8), 6440 (active). Consider `CC[C@H](C)[C@H](NC(=O)[C@@H]1CCCN1)C(=O)O` (plate: PM8), for which the “respiration area under curve” value was 4410 (active). Take `CC[C@H](C)[C@H](N)C(=O)N[C@@H](CCSC)C(=O)O` (plate: PM6): the “respiration area under curve” value was 289 (inactive). In the case of `CSCC[C@H](N)C(=O)N[C@@H](CC(C)C)C(=O)O` (plate: PM7) it was 1540 (inactive); in that of `CC[C@H](C)[C@H](N)C(=O)N[C@@H](Cc1c[nH]c2ccccc12)C(=O)O` (plate: PM6), 287 (inactive). In the case of `C[C@H](N)C(=O)N[C@@H](CCC(N)=O)C(=O)O` (plate: PM8) it was 10400 (active). As for `CC(C)[C@H](NC(=O)[C@@H](N)CCCN=C(N)N)C(=O)O` (plate: PM6), the “respiration area under curve” value is 7530 (active). In the case of `O=C(O)[C@H](Cc1ccccc1)NC(=O)[C@@H]1CCCN1` (plate: PM7) it was 6240 (active). Regarding `NCC(=O)N[C@H](CC(=O)O)C(=O)O` (plate: PM8), the “respiration area under curve” value was 0 (inactive).

With `NC(=O)CC[C@H](NC(=O)[C@@H](N)CCCN=C(N)N)C(=O)O` (plate: PM6), the “respiration area under curve” value is 8870 (active). Consider `N[C@@H](Cc1c[nH]c2ccccc12)C(=O)N[C@@H](CCC(=O)O)C(=O)O` (plate: PM7), for which the “respiration area under curve” value was 1070 (inactive).

In the case of `CC[C@H](C)[C@H](NC(=O)[C@@H](N)Cc1ccc(O)cc1)C(=O)O` (plate: PM8), the “respiration area under curve” value was 6990 (active).
